# From PubChem BioAssay AID463173 (ICCB-Longwood Screening Facility, Harvard Medical School, 2010)
# Hit rate of the full screen: of about 52,000 compounds, about 4,300 (8.3%) were called active. No stated cut-off is given here; in the data, active means survival mostly below about 52% (no sharp cut-off); inactive means mostly above about 56%. This excerpt belongs to a sample that is enriched for actives.
# Test system: DeltatarO mutant
# Assay: growth inhibition of S. aureus wild type versus tarO mutant, primary screen, teichoic acid synthesis inhibitors, RN4220, OD600 (AID 463173)
# Settings: OD600, 18 h, active compounds read low, screened at 18.75 µg/mL (by protocol)
row,SMILES,survival
1,CCOC(=O)c1c(NC(=O)CSc2nc(-c3ccc(OC)cc3)cc(C(F)(F)F)n2)sc(C)c1C,68% (inactive)
2,CCOc1ccc2nc(N3CCC(C(=O)Nc4ccccc4CC)CC3)sc2c1,70% (inactive)
3,CCCn1c(CCC(=O)Nc2ccccc2OC)nc2cccnc21,88% (inactive)
4,CCCn1c2ccccc2c2cnn(CC(=O)N3CCC(C)CC3)c(=O)c21,76% (inactive)
5,CCOC(=O)c1cnc2ccc(Br)cc2c1NCCN1CCOCC1,76% (inactive)
6,CCc1ccc(NC(=O)Cn2c(=O)n(CCCC(=O)NCCc3ccc(OC)c(OC)c3)c(=O)c3ccccc32)cc1,77% (inactive)
7,Cc1cc(C)c(NC(=O)Cn2nnc(-c3ccccc3)n2)c(C)c1,63% (inactive)
8,CCn1c(C)c(C)c2cc(C(=O)NCc3ccc(F)cc3)ccc21,90% (inactive)
9,COc1ccc(-c2noc(CN(C(=O)c3cc(OC)c(OC)cc3OC)C(C)C)n2)cc1,74% (inactive)
10,COc1ccc(Cc2nnc(SCC(=O)N3CCCC3)o2)cc1,83% (inactive)
11,CCCN1C(=O)C(Cc2nc3ccccc3c(=O)n2-c2ccccc2)c2cc(C)ccc21 (configuration not stated),68% (inactive)
12,CCC(CC)C(=O)Nc1cc(-c2ccccc2F)nn1-c1ccccc1,76% (inactive)
13,Oc1cccc(Nc2cc(-c3ccccc3)ncn2)c1,63% (inactive)
14,O=c1c2sc3ccccc3c2n(Cc2cccc(C(F)(F)F)c2)c(=O)n1Cc1ccc(F)cc1,114% (inactive)
15,O=C(NCc1ccc(Cl)cc1)c1ccc2c(c1)NC(=O)C(CS(=O)(=O)Cc1ccccc1Cl)N2 (configuration not stated),94% (inactive)
16,COC(=O)c1c(NC(=O)c2cccc(OC)c2)sc2c1CCC(C(C)(C)C)C2 (configuration not stated),43% (active)
17,Cc1cn2c(=O)cc(COC(=O)COc3ccccc3C)nc2s1,76% (inactive)
18,COc1ccc(S(=O)(=O)Nc2cc3c(cc2NCc2ccccc2)n(C)c(=O)n3C)cc1,69% (inactive)
19,C=CCn1c(O)c(CN2CCOCC2)c(C)c(C#N)c1=O,89% (inactive)
20,COc1ccc(N2CCN(C(=O)c3cccn3-c3nnc(N4CCCC4)s3)CC2)cc1,101% (inactive)
21,CC(=O)N1CCc2cc(CNC(=O)Nc3ccc(Br)c(C)c3)ccc21,87% (inactive)

row,SMILES,survival
1,COc1ccc(C2CC(=O)c3c([nH]c(C(=O)OC4CCCCCC4)c3C)C2)cc1OC (configuration not stated),81% (inactive)
2,Cc1cc(C)cc(NC(=O)c2sc3nc(-c4cc5ccccc5oc4=O)[nH]c(=O)c3c2C)c1,43% (active)
3,Cc1ccc(Cl)cc1-n1ncc2c(NCCC3=CCCCC3)ncnc21,91% (inactive)
4,Cc1ccc(-c2nnn(CC(=O)N(CC(=O)NCC3CCCO3)C3CCN(Cc4ccccc4)CC3)n2)o1 (configuration not stated),83% (inactive)
5,Cn1cnc2c(=O)oc3ccc(S(=O)(=O)N4CCN(c5cccc(Cl)c5)CC4)cc3c21,-5% (active)
6,COc1ccc(CCNC(=O)CCn2c(=O)c3cccn3c3cccnc32)cc1OC,82% (inactive)
7,Cc1cc(N2CCN(c3ccc(F)cc3)CC2)n2cnnc2n1,79% (inactive)
8,CCn1nc(C)c2c(-c3ccccc3)cc(=O)n(C(C)C(=O)NCCc3ccc(Cl)cc3)c21 (configuration not stated),87% (inactive)
9,O=C(CCSCc1cnn(-c2ccccc2)c1-n1cccc1)NCc1ccccc1Cl,54% (active)
10,COc1ccc(Cl)cc1NC(=O)Cn1c(=O)c(-c2ccccc2NC(C)=O)nc2ccccc21,103% (inactive)
11,CCCn1c(CN2CCN(c3ccc(OC)cc3)CC2)nc2c1c(=O)[nH]c(=O)n2C,91% (inactive)
12,Cc1cc(C)c2oc(-c3cccc(NC(=O)c4cc5ccccc5o4)c3)nc2c1,36% (active)
13,Cc1ccc(CNC(=O)Nc2cc(C(=O)NCc3ccc(C(C)C)cc3)ccc2N2CCCC2)cc1,79% (inactive)
14,O=C(CSc1nc2nccnc2c(=O)n1CCc1c[nH]c2ccccc12)Nc1ccccc1,73% (inactive)
15,CCOC(=O)c1c(C)[nH]c(C)c1S(=O)(=O)NCC(=O)Nc1ccc(C)cc1C,72% (inactive)
16,Cc1ccc(NC(=O)[C@@H](c2ccccc2)N2Cc3ccccc3C2=O)cc1,71% (inactive)
17,COc1cc(C)ccc1OCCSc1nnc(-c2cccs2)o1,40% (active)
18,CCOc1ccccc1NC(=O)c1ccc(C(=O)Nc2ccccc2OCC)cc1,83% (inactive)
19,CCS(=O)(=O)NCCc1sc2nc(-c3ccc(OC)cc3)nn2c1C,72% (inactive)
20,Cc1nn(C)c2c1c(-c1ccccc1)cc(=O)n2Cc1ccccc1F,109% (inactive)
21,COc1ccc(CNC(=O)C(C(C)C)N2Cc3ccccc3C2=O)cc1 (configuration not stated),-5% (active)

row,SMILES,survival
1,O=C(NCc1ccccc1Cl)c1ccc2c(c1)N(Cc1ccccc1)C(=O)c1ccccc1S2,144% (inactive)
2,O=C(c1ccc(F)cc1)n1nc(-c2cccnc2)nc1NCc1ccccc1,71% (inactive)
3,COc1ccc(-c2cc(=O)c3cc(OCC(=O)OC(C)C)ccc3o2)cc1,124% (inactive)
4,CC1CCC(Nc2nc3c(-c4ccc(Cl)cc4)nnn3c3ccccc23)CC1 (configuration not stated),8% (active)
5,FC(F)(F)COc1nc(OCC(F)(F)F)nc(OCC(F)(F)F)n1,74% (inactive)
6,O=C(Nc1nnc(S(=O)(=O)N2CCCCCC2)s1)c1ccc(Br)cc1,60% (inactive)
7,COc1ccccc1NC(=O)CSC1=Nc2ccccc2C2=NC(CC(=O)NCCc3ccccc3)C(=O)N12 (configuration not stated),85% (inactive)
8,CC(CN=CC1=C(O)CC(C)(C)CC1=O)N=CC1=C(O)CC(C)(C)CC1=O (configuration not stated),101% (inactive)
9,CCOc1ccc(C(=O)NCCc2sc(-c3ccc(F)cc3)nc2C)cc1,90% (inactive)
10,CCOC(=O)c1c(NC(=O)/C=C/c2ccc(OC)c(OC)c2)sc(C(C)=O)c1C,118% (inactive)
11,COc1cccc(-c2cc(C(=O)N3CCN(c4ccccc4OC)CC3)no2)c1,-4% (active)
12,Cn1c(=O)c2c(-c3ccccc3Cl)n(Cc3ccc(Cl)cc3)cc2n(C)c1=O,60% (inactive)
13,CCCCC1CCC(CCCC(C)CCC(=O)O)CC1 (configuration not stated),-4% (active)
14,Cc1ccc(-c2nc(-c3cccs3)c(-c3cccs3)[nH]2)cc1,62% (inactive)
15,COc1cc(NC(=O)c2noc3c2CCc2ccccc2-3)cc(OC)c1OC,88% (inactive)
16,COc1ccccc1NC(=O)c1c(NC(=O)c2ccccc2Cl)sc2c1CCC2,78% (inactive)
17,COc1ccc(C2C=C(c3ccccc3)Nc3nc(NC(=O)c4ccc(C)cc4)nn32)cc1 (configuration not stated),44% (active)
18,Cc1ccccc1C(=O)N1CCC(C(=O)Nc2ccc(F)cc2F)CC1,67% (inactive)
19,CCOc1ccccc1CNC(=O)C1CCN(c2nnc(C)c3c(C)n(-c4ccc(C)cc4)nc23)CC1,68% (inactive)
20,CCOC(=O)c1cnc2cc(C(F)(F)F)ccc2c1N1CCN(c2cccc(Cl)c2)CC1,84% (inactive)
